This is an account of results in PubChem BioAssay (NCATS).

Results filed as inconclusive are left out. Calls of active or inactive are those of the source. Unless noted, calls follow the shape of the dose curve; as a rule, active = well fitted curve in the direction sought with a large enough effect; inconclusive = small, poorly fitted or top-dose-only effect, or another doubt; inactive = no such curve, though single readings can be large; an effect the other way counts as inactive or inconclusive.

A short description of test [1]: High-throughput drug toxicity screening in the BPDCN cell line Gen2.2 (AID 1224824; call rule not given here;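 also: cells exposed to compounds for 48 h before reading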). The settings on record: Gen2.2 BPDCN cells; at 45.8 µM (top of the series) unless noted. A digest of the protocol:
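Gen2.2 cells, 500 per well in phenol red-free RPMI with 10% FBS, exposed to compounds 48 h at 37 C, 5% CO2; viability by CellTiter-Glo luminescence. Percent activity scaled to DMSO (100%) and 9.2 uM bortezomib final (0%).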

A short description of test [2]: High-throughput drug toxicity screening in the BPDCN cell line Cal-1 (AID 1224825; call rule not given here). Conditions: Cal-1 BPDCN cell viability, qHTS; at 45.8 µM (top of the series) unless noted. A digest of the protocol: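 500 Cal-1 cells/well, RPMI + glutamine + 10% FBS (phenol red-free); cpd added by pin tool; 48 h, 37C, 5% CO2; CTG 15 min RT, lumi read. Normalised: DMSO 100%, bortezomib 9.2 uM 0%.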

Test [3] in a line: qHTS assay for measurement of the activity of small molecule inhibitors on Zika virus induced Caspase-3 activity in human iPSC derived neural progenitor cells (hNPCs) (AID 1224857). Also: % of control where 0% means no effect; nearly all actives have a fitted effect of over 65% in size. In a few lines:
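After overnight (16–20 h) culture at 350 cells/well, hNPCs get compound, then ZIKV 2 FFU/cell one hour later. Six hours on, Caspase-Glo 3/7 is added and luminescence measured.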

Test [4] in a line: qHTS assay for measurement of the activity of small molecule inhibitors on Zika virus induced Caspase-3 activity in human astrocytoma cells (AID 1224859).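 Also: plate controls were ZIKV-infected untreated cells for no effect and uninfected cells for full effect.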 In a few lines: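 Inhibition of Zika-induced caspase-3/7 activity: SNB-19 cells, 1 h compound pretreatment, ZIKV 2 FFU/cell for 6 h at 37 C, Caspase-Glo luminescence read-out.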
In general terms: In qHTS, concentration-response curves come from the screen itself.

Test [5] can be described thus: qHTS Screen of the MIPE 4.0 Collection Against Ewings Sarcoma (RDES) (AID 1259252). Also: nearly all actives have a fitted effect of over 35% in size. Also: potency is read from the fitted curve at half-maximal effect. A digest of the protocol:
(§1)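 CellTiter-Glo luminescence after 48 h compound exposure (titration) gave viability; percent activity used DMSO-treated cells as no inhibition and medium-only wells as full inhibition. Cells grown in RPMI/5% FBS, dosed 4 h post-seeding.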

Test [6] in a line: qHTS Screen of the MIPE 4.0 Collection Against Ewings Sarcoma (TC71) (AID 1259253). Also: nearly all actives have a fitted effect of over 40% in size. Also: potency is read from the fitted curve at half-maximal effect. A digest of the protocol: as §1
The nature of test [7]: qHTS Screen of the MIPE 4.0 Collection Against Ewings Sarcoma (TC32) (AID 1259256). Also: nearly all actives have a fitted effect of over 45% in size. Also: potency is read from the fitted curve at half-maximal effect. In a few lines: as §1
Test [8] in a line: qHTS assay to identify small molecule inhibitors of chordoma cells - UCH-2 (AID 1259356). Also: % is scaled to controls: 0 for no effect and ±100 for the full control effect.
Test [9] can be described thus: P-glycoprotein substrates identified in KB-8-5-11 adenocarcinoma cell line, qHTS therapeutic library screen (AID 1346987). Also: nearly all actives have a fitted effect of over 65% in size. Also: potency is read from the fitted curve at half-maximal effect. A digest of the protocol:
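Steps: plate 500 KB-8-5-11 cells/well in DMEM + 10% FCS (colchicine removed); pin compounds in dose-response; incubate 72 h, 37 degree C, 5% CO2; add CellTiter-Glo, 5 min; read luminescence.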

Test [10] in a line: qHTS Screen of the MIPE 4.0 Collection Against Ewings Sarcoma (EW8) (AID 1259255). Also: nearly all actives have a fitted effect of over 35% in size. Also: potency is read from the fitted curve at half-maximal effect.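 As to viability: 100% = DMSO-treated cells and 0% = medium-only wells without cells.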 In a few lines:
as §1

For test [11], the target named is Atrial natriuretic peptide receptor 2 (Homo sapiens) (UniProt P20594). Kind of test: Natriuretic polypeptide receptor (hNpr2) antagonism - Pilot subtype selectivity assay (AID 1347050; calls by dose curve; also: % is scaled to controls: 0 for no effect and ±100 for the full control effect). In a few lines: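 Pilot selectivity screen against hNpr2: HEK293 cGMP-sensor cells are treated with LOPAC1280 compounds, then with hNppC peptide at 1 nM final. The cGMP-driven luminescence change over 20 min at room temperature is the read-out.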

A short description of test [12]: qHTS assay to identify small molecule inhibitors of chordoma cells - UCH-1 (AID 1259355). Also: % is scaled to controls: 0 for no effect and ±100 for the full control effect; nearly all actives have a fitted effect of over 55% in size. A digest of the protocol: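 Seed 800 cells per well; incubate overnight at 37 C, 5% CO2. Add test compounds (15 concentrations), then the auranofin–topoisomerase-agent combination. Incubate 48hr, add CellTiter-Glo, wait 30min, read luminescence.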
A short description of test [13]: P-glycoprotein substrates identified in KB-3-1 adenocarcinoma cell line, qHTS therapeutic library screen (AID 1346986). Also: nearly all actives have a fitted effect of over 60% in size. The settings on record: KB-3-1 parental cells viability, CellTiter-Glo, 72 h; at 44.5 µM (top of the series). A digest of the protocol:
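Cells seeded 500/well in DMEM/10% FCS; compounds pinned in dose-response; 72 h incubation; CellTiter-Glo added, 5 min, luminescence. KB-8-5-11 run ±tariquidar to test reversal of P-gp resistance.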

Test [14] addresses Atrial natriuretic peptide receptor 1 (Homo sapiens) (UniProt P16066). Kind of test: Natriuretic polypeptide receptor (hNpr1) antagonism - Pilot screen (AID 1347049; calls by dose curve;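 also: agonist-evoked cGMP luminescence read 20 min after hNppA addition; % is scaled to controls: 0 for no effect and ±100 for the full control effect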). In a few lines:
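Readout is cGMP-driven firefly luciferase luminescence in HEK293 cells carrying hNpr1 and a PDE5-domain GloSensor, read before and 20 min after 0.1 nM hNppA stimulation. Cells had 2% substrate reagent for 2 h and test compound for 30 min.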

Atrial natriuretic peptide receptor 2 (Homo sapiens), sequence (P20594 whole entry, looked up): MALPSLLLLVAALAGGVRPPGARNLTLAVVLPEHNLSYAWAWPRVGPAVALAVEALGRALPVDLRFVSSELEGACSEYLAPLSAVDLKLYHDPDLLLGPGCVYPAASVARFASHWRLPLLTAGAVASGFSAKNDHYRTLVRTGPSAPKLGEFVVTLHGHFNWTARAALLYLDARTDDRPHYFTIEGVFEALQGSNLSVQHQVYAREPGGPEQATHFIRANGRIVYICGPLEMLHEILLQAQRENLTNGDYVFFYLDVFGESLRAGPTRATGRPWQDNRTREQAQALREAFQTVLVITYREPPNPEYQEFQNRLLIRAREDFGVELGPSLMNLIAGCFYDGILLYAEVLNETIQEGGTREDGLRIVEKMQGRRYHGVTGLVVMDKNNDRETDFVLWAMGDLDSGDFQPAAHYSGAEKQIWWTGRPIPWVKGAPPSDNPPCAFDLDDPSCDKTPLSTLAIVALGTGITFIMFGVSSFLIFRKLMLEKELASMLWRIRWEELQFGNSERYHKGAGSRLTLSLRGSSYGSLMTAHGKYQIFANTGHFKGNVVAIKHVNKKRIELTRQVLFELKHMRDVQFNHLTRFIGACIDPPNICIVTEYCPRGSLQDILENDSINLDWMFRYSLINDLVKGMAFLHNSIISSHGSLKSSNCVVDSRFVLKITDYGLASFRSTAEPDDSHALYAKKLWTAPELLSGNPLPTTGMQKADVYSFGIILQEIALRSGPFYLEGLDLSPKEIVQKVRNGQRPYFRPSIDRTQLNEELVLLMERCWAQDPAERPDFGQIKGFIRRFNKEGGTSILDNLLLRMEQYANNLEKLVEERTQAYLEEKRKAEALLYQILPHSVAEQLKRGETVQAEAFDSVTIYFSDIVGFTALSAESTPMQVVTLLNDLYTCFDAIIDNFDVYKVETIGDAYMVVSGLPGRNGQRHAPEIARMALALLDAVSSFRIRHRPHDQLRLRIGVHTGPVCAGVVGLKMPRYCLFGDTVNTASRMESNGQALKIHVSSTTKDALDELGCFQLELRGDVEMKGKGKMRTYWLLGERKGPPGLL
Atrial natriuretic peptide receptor 1 (Homo sapiens), sequence (P16066 whole entry, looked up): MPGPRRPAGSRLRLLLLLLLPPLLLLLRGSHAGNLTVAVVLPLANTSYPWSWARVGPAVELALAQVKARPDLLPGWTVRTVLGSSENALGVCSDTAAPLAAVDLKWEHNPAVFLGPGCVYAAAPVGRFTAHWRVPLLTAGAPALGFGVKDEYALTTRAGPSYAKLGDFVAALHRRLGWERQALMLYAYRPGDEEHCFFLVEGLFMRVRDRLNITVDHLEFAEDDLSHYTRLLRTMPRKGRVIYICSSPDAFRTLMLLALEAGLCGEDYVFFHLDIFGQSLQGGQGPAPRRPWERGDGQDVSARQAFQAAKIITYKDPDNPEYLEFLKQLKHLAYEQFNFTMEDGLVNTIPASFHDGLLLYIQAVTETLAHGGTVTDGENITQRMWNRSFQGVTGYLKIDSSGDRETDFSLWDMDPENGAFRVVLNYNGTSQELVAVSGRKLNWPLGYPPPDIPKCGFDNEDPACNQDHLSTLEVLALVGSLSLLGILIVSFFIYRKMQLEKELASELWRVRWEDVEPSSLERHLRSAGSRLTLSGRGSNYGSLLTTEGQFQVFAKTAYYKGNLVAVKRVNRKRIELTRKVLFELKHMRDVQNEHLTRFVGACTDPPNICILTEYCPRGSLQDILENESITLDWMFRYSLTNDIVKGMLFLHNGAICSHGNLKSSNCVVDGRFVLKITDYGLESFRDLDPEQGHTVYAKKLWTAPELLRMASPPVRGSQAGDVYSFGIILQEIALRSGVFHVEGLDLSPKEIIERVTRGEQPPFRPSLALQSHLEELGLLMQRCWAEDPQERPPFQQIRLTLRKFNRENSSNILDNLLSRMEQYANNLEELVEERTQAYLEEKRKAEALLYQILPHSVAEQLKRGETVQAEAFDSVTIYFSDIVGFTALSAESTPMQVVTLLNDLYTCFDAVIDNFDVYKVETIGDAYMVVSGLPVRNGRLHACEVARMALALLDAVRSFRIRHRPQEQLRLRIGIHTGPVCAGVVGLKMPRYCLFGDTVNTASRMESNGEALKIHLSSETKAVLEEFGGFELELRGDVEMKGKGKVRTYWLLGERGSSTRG

For the compound `CC[C@H](C)C(=O)O[C@H]1C[C@@H](C)C=C2C=C[C@H](C)[C@H](CC[C@@H]3C[C@@H](O)CC(=O)O3)[C@H]21`, the cell viability, % of control (lower = more cytotoxic) in test [1] is 8.11%. Further, in test [2], the viability (% of control) came out at 84.4%. Further, the Potency entry in test [3], in [4] and in [8] was “inactive” in each case. In addition, the Potency in test [5] is 18.7 µM (active); in [6] it was 14.8 µM (active); in test [7], 7.43 µM (active); in test [9], 18.7 µM (active).

With `N[C@@H](Cc1ccc(O)c(O)c1)C(=O)O`, in [1], the cell viability, % of control (lower = more cytotoxic) amounted to 94.2%. Besides, in [2], the viability (% of control) turned out to be 93.8%. Further, the Potency result in test [3], in [4], in test [5], in [6], in test [10] and in test [7] was “inactive” throughout. For the same compound, the Potency result in [9] and in [11] was “inactive” throughout.

Regarding `COc1ccc2cc3[n+](cc2c1OC)CCc1cc2c(cc1-3)OCO2`, the cell viability, % of control (lower = more cytotoxic) in [1] stood at 19.2%. Besides, the viability (% of control) in test [2] came to 7.43%. Further, the Potency entry in [3], in [4], in test [12], in test [8] and in test [9] was “inactive” in each case. Also, the Potency in [5] was 8.33 µM (active); in test [10] it was 11.8 µM (active); in test [7] it was 7.43 µM (active).

As for `CCOc1cc(N)c(Cl)cc1C(=O)NCC1CN(Cc2ccc(F)cc2)CCO1` (configuration not stated), the cell viability, % of control (lower = more cytotoxic) in [1] turned out to be 376%. The viability (% of control) in [2] was 98.6%. Moreover, the Potency result in test [3], in [4], in [5], in [6], in test [10] and in test [7] was “inactive” in each case. Moreover, in test [9], the Potency result was “inactive”.

In the case of `CN1CCN(c2c(F)cc3c(=O)c(C(=O)O)cn(CCF)c3c2F)CC1`, the cell viability, % of control (lower = more cytotoxic) in [1] worked out at 140%. Besides, the viability (% of control) in test [2] turned out to be 98.4%. For the same compound, the Potency entry in test [3], in [4], in [5], in test [10], in test [7] and in test [12] was “inactive” each time. The Potency result in test [8] and in test [9] was “inactive” each time.

For `Nc1nc(N)nc(-c2cc(Cl)ccc2Cl)n1`, the cell viability, % of control (lower = more cytotoxic) in test [1] turned out to be 126%. Besides, in test [2], the viability (% of control) came to 98%. In addition, the Potency entry in [3], in [4], in test [5], in test [10], in test [7] and in [12] was “inactive” each time. Besides, the Potency result in [8] and in [9] was “inactive” in each case.

Consider `CS(=O)(=O)c1ccc([C@@H](O)[C@@H](CO)NC(=O)C(Cl)Cl)cc1`, for which the cell viability, % of control (lower = more cytotoxic) in test [1] was 94.5%. Besides, the viability (% of control) in test [2] stood at 86.4%. Also, the Potency entry in [3], in test [4], in test [12] and in [9] was “inactive” each time. In addition, the Potency in test [5] was 13.2 µM (active); in test [6] it was 16.6 µM (active); in [7], 18.7 µM (active).

In the case of `CCOCC(O)COc1ccc(NC(=O)CC[S+](C)C)cc1` (configuration not stated), in [1], the cell viability, % of control (lower = more cytotoxic) was determined as 120%. Besides, in [2], the viability (% of control) amounted to 110%. Besides, the Potency result in test [3], in test [4], in test [5], in [10], in test [7] and in test [12] was “inactive” in each case. Besides, in test [9], the Potency entry was “inactive”. Besides, in test [13], the result was inactive.

With `O=C(O)C1CCCN(CCC=C(c2ccccc2)c2ccccc2)C1` (configuration not stated), the cell viability, % of control (lower = more cytotoxic) in test [1] amounted to 145%. Further, the viability (% of control) in [2] is 127%. The Potency result in test [3], in test [4], in test [9], in [14] and in test [11] was “inactive” each time. Besides, the Potency is 11.8 µM (active) in test [5], 9.35 µM (active) in test [6], 13.2 µM (active) in [10] and 9.35 µM (active) in test [7].

Regarding `CCOC(=O)c1ccc(OC(=O)CCCCCN=C(N)N)cc1`, in test [1], the cell viability, % of control (lower = more cytotoxic) came out at 186%. In test [2], the viability (% of control) was determined as 106%. In addition, the Potency result in test [3], in test [4], in test [5], in test [6], in test [10] and in test [7] was “inactive” throughout. Moreover, the Potency result in [9] is “inactive”.
